Experimental findings from publication PMC7862700, “An all-to-all approach to the identification of sequence-specific readers for epigenetic DNA modifications on cytosine” are described below.

What all share (experiment): DAPPL (digital affinity profiling via proximity ligation, sequencing); 10 mM Tris-HCl pH 7.5, 50 mM NaCl, 1 mM DTT, 4% glycerol, room temperature, 30 min; GST-TFs on glutathione beads, 16-mer random dsDNA library, 0.1% formaldehyde crosslink after washing; high values mean tight binding
What all share (conditions): protein: recombinant; tags: N-terminal GST; dsDNA, one strand shown

One assay has as its target T1, FLI1 (Homo sapiens, UniProt Q01543 1-452).
T1 sequence: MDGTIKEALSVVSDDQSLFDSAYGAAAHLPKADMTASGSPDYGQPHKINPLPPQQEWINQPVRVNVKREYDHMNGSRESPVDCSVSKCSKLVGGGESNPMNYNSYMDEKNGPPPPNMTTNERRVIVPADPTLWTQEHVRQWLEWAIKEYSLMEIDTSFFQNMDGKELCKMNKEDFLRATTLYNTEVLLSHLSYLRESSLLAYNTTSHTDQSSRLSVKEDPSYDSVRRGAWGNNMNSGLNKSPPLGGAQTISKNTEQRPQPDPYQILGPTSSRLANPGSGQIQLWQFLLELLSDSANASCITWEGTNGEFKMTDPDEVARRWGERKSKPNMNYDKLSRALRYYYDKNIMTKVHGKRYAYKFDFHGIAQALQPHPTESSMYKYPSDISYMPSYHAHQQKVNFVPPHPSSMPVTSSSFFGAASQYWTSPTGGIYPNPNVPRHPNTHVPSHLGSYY
The essentials:
(§1)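 GST fusions of human transcription factors were expressed in yeast and captured with glutathione beads. Once given DNA barcodes and pooled alongside a tag-only sample, they were incubated for 30 min at room temperature with 200 nmole of a random double-stranded 16-mer DNA library in Tris/NaCl/DTT/glycerol buffer, then washed, crosslinked (0.1% formaldehyde), proximity-ligated, PCR-amplified and sequenced on an Illumina NextSeq500. The binding signal of each hexamer is its read frequency for a factor divided by its frequency for the tag-only sample.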

A further assay concerns the target T2, ELK1 (Homo sapiens, UniProt P19419 1-428).
T2 sequence: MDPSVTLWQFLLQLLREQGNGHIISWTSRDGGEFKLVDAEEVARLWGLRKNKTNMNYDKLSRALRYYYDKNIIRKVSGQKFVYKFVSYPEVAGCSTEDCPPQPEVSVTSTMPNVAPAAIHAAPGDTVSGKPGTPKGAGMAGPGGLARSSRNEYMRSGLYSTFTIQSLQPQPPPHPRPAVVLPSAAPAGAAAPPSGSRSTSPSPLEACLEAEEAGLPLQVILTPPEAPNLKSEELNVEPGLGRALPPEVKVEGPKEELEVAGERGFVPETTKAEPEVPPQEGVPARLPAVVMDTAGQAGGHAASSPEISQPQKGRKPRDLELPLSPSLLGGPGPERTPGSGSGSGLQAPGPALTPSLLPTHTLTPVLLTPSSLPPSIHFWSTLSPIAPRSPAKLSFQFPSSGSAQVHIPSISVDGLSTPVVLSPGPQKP
A digest of the protocol: as §1

The next assay deals with T3, GABPA (Homo sapiens, UniProt Q06546 1-454).
T3 sequence: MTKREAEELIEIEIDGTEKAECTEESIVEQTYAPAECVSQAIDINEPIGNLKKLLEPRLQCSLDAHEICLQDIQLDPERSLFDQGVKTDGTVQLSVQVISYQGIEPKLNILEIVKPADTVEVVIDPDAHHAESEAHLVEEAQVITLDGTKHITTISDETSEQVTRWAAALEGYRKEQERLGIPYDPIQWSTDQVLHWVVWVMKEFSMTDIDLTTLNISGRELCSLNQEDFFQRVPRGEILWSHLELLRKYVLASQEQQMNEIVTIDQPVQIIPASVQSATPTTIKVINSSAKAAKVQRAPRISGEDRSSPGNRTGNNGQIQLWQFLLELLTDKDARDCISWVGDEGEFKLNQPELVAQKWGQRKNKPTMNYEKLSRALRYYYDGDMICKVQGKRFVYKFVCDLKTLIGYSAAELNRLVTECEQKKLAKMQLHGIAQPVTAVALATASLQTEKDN
A digest of the protocol:
as §1

A further assay addresses T4, ERG (Homo sapiens, UniProt P11308 1-479).
T4 sequence: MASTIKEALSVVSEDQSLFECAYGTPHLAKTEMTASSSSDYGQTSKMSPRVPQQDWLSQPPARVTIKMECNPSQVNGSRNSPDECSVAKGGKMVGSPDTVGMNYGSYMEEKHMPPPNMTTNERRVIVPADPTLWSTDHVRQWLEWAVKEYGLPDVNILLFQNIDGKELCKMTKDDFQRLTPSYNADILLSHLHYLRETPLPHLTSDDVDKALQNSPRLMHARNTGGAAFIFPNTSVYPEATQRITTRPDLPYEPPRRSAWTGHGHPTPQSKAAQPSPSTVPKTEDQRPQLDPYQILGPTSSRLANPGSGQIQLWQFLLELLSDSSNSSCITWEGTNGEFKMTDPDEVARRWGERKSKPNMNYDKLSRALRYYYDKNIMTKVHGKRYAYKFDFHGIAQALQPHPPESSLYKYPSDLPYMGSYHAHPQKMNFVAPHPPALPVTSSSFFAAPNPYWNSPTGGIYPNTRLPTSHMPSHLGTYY
The essentials:
as §1

For a further assay, the target named is ELF1 (Homo sapiens, UniProt P32519 1-619). A digest of the protocol:
as §1

A further assay has as its target T5, EHF (Homo sapiens, UniProt Q9NZC4 1-300).
T5 sequence: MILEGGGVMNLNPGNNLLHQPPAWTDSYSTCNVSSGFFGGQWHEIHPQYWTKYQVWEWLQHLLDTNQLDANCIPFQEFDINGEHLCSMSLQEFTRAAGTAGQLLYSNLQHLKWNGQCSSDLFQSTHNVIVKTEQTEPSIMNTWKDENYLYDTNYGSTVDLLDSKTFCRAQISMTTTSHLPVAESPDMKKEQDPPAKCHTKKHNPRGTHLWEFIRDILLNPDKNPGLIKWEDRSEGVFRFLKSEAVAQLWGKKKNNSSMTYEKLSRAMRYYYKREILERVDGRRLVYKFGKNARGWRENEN
The essentials:
as §1

Another assay concerns the target SPI1 (Homo sapiens, UniProt P17947 1-270). A digest of the protocol:
as §1

For another assay, the target named is SPIB (Homo sapiens, UniProt Q01892 1-262). The essentials: as §1
Sequence of SPIB (Q01892 whole entry): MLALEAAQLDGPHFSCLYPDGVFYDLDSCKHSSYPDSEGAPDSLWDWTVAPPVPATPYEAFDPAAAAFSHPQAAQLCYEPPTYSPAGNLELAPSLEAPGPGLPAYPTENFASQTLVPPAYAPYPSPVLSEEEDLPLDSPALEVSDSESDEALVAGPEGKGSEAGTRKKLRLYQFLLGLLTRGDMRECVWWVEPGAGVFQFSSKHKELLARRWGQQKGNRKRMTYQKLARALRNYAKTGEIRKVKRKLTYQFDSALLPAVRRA
In a further assay the target is T6, FEV (Homo sapiens, UniProt Q99581 1-238).
T6 sequence: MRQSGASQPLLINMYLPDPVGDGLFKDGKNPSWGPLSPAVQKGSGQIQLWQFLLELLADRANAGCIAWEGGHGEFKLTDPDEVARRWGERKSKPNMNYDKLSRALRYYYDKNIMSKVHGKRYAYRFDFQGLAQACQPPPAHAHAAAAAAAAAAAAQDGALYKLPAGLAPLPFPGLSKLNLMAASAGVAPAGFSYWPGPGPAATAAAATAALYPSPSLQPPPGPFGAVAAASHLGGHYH
The essentials: as §1

The next assay deals with ETV5 (Homo sapiens, UniProt P41161 1-510). A digest of the protocol: as §1
Sequence of ETV5 (P41161 whole entry): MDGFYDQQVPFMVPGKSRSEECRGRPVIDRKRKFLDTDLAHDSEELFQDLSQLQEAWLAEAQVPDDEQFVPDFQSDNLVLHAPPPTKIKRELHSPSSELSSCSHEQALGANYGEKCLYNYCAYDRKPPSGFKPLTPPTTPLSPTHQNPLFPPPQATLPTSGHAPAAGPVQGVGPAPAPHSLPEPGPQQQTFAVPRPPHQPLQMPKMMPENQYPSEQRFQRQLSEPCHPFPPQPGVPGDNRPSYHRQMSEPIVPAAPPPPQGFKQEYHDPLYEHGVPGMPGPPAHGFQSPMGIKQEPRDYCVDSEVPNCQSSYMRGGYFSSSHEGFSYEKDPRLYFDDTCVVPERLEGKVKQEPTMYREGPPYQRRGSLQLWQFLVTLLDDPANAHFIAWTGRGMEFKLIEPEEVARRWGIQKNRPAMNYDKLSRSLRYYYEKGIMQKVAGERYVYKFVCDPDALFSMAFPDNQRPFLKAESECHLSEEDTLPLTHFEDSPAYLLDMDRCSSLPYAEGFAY
The target in the next assay is T7, SPIC (Homo sapiens, UniProt Q8N5J4 1-248).
T7 sequence: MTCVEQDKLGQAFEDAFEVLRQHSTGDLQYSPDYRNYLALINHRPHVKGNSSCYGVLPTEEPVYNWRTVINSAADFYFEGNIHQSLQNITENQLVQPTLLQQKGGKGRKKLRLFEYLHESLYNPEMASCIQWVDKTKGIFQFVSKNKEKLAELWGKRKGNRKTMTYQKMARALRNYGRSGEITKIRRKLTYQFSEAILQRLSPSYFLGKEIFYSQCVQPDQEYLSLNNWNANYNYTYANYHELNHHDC
The essentials:
as §1

The target of a further assay is ELF4 (Homo sapiens, UniProt Q99607 1-663). The essentials:
as §1

In a further assay the target is T8, ELK4 (Homo sapiens, UniProt P28324-2 1-405).
T8 sequence: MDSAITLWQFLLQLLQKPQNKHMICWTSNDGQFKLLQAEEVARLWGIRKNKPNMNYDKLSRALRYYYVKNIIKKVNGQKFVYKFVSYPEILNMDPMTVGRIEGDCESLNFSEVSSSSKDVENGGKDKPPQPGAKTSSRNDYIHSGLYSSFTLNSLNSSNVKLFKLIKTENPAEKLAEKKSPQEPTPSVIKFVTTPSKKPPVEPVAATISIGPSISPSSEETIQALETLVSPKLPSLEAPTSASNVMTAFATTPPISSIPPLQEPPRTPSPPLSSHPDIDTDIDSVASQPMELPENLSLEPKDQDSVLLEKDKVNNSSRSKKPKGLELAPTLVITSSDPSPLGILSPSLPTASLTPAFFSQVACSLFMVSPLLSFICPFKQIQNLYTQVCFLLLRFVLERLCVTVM
The essentials:
as §1

The target in the next assay is T9, ETV2 (Homo sapiens, UniProt O00321 1-342).
T9 sequence: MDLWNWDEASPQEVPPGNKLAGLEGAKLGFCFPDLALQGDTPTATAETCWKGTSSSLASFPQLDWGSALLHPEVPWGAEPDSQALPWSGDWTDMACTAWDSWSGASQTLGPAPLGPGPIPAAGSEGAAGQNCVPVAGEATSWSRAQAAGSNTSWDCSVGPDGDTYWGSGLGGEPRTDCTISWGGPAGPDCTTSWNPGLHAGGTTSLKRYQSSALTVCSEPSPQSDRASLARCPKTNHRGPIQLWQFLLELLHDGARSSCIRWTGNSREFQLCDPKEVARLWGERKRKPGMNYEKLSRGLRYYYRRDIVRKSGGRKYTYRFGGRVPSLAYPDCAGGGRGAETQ
A digest of the protocol: as §1

A further assay concerns the target T10, ELF3 (Homo sapiens, UniProt P78545 1-371).
T10 sequence: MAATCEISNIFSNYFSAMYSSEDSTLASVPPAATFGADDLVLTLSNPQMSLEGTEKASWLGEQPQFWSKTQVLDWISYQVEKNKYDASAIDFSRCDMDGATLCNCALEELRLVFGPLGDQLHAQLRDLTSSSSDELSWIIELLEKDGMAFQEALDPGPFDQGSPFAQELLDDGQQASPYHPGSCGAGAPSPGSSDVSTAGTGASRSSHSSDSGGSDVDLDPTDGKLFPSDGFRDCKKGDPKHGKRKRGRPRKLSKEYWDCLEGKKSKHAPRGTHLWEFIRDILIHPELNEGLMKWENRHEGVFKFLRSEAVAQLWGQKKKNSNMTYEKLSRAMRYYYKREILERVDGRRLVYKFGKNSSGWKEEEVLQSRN
A digest of the protocol:
as §1

The next assay addresses ETV1 (Homo sapiens, UniProt P50549 1-477). The essentials:
as §1

The next assay addresses T11, ELK3 (Homo sapiens, UniProt P41970 1-407).
T11 sequence: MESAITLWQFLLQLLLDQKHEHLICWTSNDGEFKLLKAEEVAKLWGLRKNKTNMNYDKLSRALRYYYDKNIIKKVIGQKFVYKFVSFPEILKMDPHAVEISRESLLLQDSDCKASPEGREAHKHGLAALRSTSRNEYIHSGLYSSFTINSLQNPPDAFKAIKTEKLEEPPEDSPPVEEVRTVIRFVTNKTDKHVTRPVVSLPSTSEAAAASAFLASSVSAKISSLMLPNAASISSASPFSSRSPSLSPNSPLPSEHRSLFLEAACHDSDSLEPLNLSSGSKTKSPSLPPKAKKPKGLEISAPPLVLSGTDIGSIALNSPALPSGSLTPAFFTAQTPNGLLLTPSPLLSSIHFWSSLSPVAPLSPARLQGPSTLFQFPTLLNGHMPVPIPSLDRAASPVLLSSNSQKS
A digest of the protocol:
as §1

Sequence of ELF4 (Q99607 whole entry): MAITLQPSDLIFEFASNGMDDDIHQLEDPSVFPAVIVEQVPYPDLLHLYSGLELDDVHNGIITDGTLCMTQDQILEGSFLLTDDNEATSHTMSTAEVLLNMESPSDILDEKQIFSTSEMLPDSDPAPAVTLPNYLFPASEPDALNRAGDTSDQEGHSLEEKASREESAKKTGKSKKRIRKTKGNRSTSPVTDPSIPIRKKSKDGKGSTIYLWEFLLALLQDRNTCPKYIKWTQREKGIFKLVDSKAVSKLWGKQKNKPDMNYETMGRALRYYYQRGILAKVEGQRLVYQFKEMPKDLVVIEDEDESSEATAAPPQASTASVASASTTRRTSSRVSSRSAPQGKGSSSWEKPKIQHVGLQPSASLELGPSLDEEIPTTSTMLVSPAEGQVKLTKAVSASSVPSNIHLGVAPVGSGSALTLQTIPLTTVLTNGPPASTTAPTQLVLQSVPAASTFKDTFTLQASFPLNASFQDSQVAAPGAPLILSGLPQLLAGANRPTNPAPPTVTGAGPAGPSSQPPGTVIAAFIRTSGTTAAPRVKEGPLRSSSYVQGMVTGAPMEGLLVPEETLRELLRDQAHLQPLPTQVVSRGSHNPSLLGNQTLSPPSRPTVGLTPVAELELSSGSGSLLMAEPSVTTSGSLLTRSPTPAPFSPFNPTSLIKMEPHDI
Sequence of ELF1 (P32519 whole entry): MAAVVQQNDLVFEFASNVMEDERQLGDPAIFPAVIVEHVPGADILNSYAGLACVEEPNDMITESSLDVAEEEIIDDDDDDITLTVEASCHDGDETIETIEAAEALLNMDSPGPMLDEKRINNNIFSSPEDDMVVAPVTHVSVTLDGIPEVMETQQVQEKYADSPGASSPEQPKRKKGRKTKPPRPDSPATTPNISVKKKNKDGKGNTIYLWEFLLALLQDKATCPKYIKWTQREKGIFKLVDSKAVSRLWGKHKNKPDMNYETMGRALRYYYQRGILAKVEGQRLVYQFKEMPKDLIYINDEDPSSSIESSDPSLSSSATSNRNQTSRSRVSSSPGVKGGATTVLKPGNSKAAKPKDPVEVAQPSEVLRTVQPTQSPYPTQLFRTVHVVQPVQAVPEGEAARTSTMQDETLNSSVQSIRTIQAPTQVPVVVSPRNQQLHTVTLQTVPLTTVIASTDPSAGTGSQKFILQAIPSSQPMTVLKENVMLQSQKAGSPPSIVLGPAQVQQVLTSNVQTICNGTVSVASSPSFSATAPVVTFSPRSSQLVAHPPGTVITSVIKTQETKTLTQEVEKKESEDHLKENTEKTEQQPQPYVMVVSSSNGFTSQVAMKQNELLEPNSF
Sequence of ETV1 (P50549 whole entry): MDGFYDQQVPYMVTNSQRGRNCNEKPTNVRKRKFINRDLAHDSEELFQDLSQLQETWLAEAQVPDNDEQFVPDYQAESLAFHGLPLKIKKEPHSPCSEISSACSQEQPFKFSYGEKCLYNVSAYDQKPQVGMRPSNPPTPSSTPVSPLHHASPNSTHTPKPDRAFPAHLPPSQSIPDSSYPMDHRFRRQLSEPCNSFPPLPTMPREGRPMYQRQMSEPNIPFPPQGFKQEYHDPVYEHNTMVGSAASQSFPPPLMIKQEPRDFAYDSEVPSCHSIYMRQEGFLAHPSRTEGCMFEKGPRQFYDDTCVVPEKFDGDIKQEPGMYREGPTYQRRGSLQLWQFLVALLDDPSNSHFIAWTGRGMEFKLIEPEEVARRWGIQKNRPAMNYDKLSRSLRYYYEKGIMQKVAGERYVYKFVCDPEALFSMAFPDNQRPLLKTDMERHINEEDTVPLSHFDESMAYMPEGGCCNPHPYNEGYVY

As to CCGGGT, the binding signal with FLI1 is 1.2 fold enrichment (6-mer frequency, TF over GST control); with ELK1, 1.06 fold enrichment (6-mer frequency, TF over GST control); with GABPA, 1.01 fold enrichment (6-mer frequency, TF over GST control); in the assay with ERG, 1.12 fold enrichment (6-mer frequency, TF over GST control); with ELF1, 1.13 fold enrichment (6-mer frequency, TF over GST control); in the assay with EHF, 1.17 fold enrichment (6-mer frequency, TF over GST control). Also, the binding signal with SPI1 is 1.01 fold enrichment (6-mer frequency, TF over GST control); in the assay with SPIB, 1.16 fold enrichment (6-mer frequency, TF over GST control); with FEV it was 1.02 fold enrichment (6-mer frequency, TF over GST control); with ETV5 it was 1.26 fold enrichment (6-mer frequency, TF over GST control); in the assay with SPIC, 1.19 fold enrichment (6-mer frequency, TF over GST control); with ELF4 it was 1.15 fold enrichment (6-mer frequency, TF over GST control). In addition, the binding signal in the assay with ELK4 is 1.09 fold enrichment (6-mer frequency, TF over GST control); with ETV2, 1.15 fold enrichment (6-mer frequency, TF over GST control); in the assay with ELF3 it was 1.12 fold enrichment (6-mer frequency, TF over GST control); in the assay with ETV1, 1.17 fold enrichment (6-mer frequency, TF over GST control).

With CCACAT, the binding signal with FLI1 was 1.2 fold enrichment (6-mer frequency, TF over GST control); with ELK1, 1.3 fold enrichment (6-mer frequency, TF over GST control); in the assay with GABPA, 1.12 fold enrichment (6-mer frequency, TF over GST control); with ERG, 1.15 fold enrichment (6-mer frequency, TF over GST control); with ELF1 it was 1.25 fold enrichment (6-mer frequency, TF over GST control); in the assay with EHF it was 1.21 fold enrichment (6-mer frequency, TF over GST control). Further, the binding signal with SPI1 was 1.07 fold enrichment (6-mer frequency, TF over GST control); in the assay with SPIB it was 1.16 fold enrichment (6-mer frequency, TF over GST control); with ELK3 it was 1.14 fold enrichment (6-mer frequency, TF over GST control); in the assay with FEV, 1.27 fold enrichment (6-mer frequency, TF over GST control); with ETV5, 1.17 fold enrichment (6-mer frequency, TF over GST control); in the assay with SPIC, 1.29 fold enrichment (6-mer frequency, TF over GST control). The binding signal in the assay with ELF4 is 1.21 fold enrichment (6-mer frequency, TF over GST control); with ELK4, 1.28 fold enrichment (6-mer frequency, TF over GST control); with ETV2, 1.17 fold enrichment (6-mer frequency, TF over GST control); with ELF3, 1.17 fold enrichment (6-mer frequency, TF over GST control); with ETV1, 1.21 fold enrichment (6-mer frequency, TF over GST control).
